# Test results published in publication PMC7862700, “An all-to-all approach to the identification of sequence-specific readers for epigenetic DNA modifications on cytosine”.
# What was measured:
# Assay in all cases: DAPPL (digital affinity profiling via proximity ligation, sequencing); 10 mM Tris-HCl pH 7.5, 50 mM NaCl, 1 mM DTT, 4% glycerol, room temperature, 30 min; GST-TFs on glutathione beads, 16-mer random dsDNA library, 0.1% formaldehyde crosslink after washing; high values mean tight binding
# [1] = molecular target: T1, FLI1 (Homo sapiens, UniProt Q01543 1-452); settings: protein: recombinant; tags: N-terminal GST; dsDNA, one strand shown
# T1 sequence: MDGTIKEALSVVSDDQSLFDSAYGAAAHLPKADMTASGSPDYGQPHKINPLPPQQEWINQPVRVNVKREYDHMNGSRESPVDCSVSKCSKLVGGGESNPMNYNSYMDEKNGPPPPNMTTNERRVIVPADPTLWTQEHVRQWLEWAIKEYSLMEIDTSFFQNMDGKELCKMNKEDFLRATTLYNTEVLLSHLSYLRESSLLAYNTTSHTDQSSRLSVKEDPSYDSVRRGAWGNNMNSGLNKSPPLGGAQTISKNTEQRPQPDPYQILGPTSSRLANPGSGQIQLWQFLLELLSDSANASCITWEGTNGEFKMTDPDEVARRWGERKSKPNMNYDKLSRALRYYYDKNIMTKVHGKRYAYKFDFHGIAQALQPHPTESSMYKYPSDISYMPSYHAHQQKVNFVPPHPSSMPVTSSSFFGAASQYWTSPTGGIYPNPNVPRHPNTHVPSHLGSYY
# Summary of the method: (§1)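 Pools of DNA-barcoded human transcription factors, expressed in yeast as GST fusions on glutathione beads and combined with a tag-only sample, were incubated with 200 nmole of a 16-mer random double-stranded DNA library. Incubation took 30 min at room temperature in Tris/NaCl/DTT/glycerol buffer and was followed by washing, 0.1% formaldehyde crosslinking, proximity ligation (BsaI/T4 ligase, 1 h, 37 °C), PCR amplification and sequencing on an Illumina NextSeq500. Binding signal is the ratio of a hexamer's read frequency for a factor to its frequency for the tag-only sample.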
# [2] = molecular target: T2, ELK1 (Homo sapiens, UniProt P19419 1-428); settings: protein: recombinant; tags: N-terminal GST; dsDNA, one strand shown
# T2 sequence: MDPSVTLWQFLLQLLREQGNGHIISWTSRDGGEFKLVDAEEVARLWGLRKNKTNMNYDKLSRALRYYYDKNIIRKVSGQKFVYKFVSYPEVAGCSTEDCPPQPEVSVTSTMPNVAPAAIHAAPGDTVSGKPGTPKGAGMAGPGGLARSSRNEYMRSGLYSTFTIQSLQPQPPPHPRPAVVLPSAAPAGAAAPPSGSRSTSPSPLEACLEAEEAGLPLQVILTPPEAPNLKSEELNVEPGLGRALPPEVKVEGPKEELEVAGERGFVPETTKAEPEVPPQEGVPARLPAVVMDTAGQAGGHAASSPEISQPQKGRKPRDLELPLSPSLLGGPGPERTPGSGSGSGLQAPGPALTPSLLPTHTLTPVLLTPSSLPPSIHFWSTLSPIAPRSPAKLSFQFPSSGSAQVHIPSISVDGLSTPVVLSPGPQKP
# Summary of the method: as §1
# [3] = molecular target: T3, GABPA (Homo sapiens, UniProt Q06546 1-454); settings: protein: recombinant; tags: N-terminal GST; dsDNA, one strand shown
# T3 sequence: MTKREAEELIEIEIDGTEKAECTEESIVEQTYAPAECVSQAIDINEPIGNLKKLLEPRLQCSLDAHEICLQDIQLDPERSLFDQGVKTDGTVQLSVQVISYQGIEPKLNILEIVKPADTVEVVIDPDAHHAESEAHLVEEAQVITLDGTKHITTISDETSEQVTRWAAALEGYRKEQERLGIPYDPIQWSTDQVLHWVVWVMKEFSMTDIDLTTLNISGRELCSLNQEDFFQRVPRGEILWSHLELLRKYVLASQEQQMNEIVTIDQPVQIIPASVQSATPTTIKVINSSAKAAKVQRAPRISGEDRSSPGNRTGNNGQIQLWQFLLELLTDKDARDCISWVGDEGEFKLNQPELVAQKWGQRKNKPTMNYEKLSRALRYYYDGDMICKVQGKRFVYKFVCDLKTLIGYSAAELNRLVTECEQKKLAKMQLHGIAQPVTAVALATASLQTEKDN
# Summary of the method: as §1
# [4] = molecular target: T4, ERG (Homo sapiens, UniProt P11308 1-479); settings: protein: recombinant; tags: N-terminal GST; dsDNA, one strand shown
# T4 sequence: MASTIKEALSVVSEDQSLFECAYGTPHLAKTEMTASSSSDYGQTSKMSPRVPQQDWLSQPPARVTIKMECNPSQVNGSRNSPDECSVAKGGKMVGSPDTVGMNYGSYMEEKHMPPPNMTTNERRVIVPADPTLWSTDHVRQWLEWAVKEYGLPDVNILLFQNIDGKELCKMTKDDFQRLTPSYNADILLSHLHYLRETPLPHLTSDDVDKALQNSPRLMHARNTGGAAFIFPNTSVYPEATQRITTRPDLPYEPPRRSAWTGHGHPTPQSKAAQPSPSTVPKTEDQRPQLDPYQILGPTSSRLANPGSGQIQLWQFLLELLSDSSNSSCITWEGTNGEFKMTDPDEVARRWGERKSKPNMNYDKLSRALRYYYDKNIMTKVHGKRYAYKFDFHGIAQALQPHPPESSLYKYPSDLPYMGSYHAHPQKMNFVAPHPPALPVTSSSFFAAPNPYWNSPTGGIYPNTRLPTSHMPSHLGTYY
# Summary of the method: as §1
# [5] = molecular target: ELF1 (Homo sapiens, UniProt P32519 1-619); settings: protein: recombinant; tags: N-terminal GST; dsDNA, one strand shown
# Summary of the method: as §1
# [6] = molecular target: T5, EHF (Homo sapiens, UniProt Q9NZC4 1-300); settings: protein: recombinant; tags: N-terminal GST; dsDNA, one strand shown
# T5 sequence: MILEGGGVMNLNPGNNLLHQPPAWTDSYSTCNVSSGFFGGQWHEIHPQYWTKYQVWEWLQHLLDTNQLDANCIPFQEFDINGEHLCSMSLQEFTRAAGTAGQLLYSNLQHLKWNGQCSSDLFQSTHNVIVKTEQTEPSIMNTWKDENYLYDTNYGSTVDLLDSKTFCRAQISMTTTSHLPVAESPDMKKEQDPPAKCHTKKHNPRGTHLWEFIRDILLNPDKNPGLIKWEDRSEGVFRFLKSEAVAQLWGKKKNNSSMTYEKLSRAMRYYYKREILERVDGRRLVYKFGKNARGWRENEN
# Summary of the method: as §1
# [7] = molecular target: SPI1 (Homo sapiens, UniProt P17947 1-270); settings: protein: recombinant; tags: N-terminal GST; dsDNA, one strand shown
# Summary of the method: as §1
# [8] = molecular target: SPIB (Homo sapiens, UniProt Q01892 1-262); settings: protein: recombinant; tags: N-terminal GST; dsDNA, one strand shown
# Summary of the method: as §1
# [9] = molecular target: T6, ELK3 (Homo sapiens, UniProt P41970 1-407); settings: protein: recombinant; tags: N-terminal GST; dsDNA, one strand shown
# T6 sequence: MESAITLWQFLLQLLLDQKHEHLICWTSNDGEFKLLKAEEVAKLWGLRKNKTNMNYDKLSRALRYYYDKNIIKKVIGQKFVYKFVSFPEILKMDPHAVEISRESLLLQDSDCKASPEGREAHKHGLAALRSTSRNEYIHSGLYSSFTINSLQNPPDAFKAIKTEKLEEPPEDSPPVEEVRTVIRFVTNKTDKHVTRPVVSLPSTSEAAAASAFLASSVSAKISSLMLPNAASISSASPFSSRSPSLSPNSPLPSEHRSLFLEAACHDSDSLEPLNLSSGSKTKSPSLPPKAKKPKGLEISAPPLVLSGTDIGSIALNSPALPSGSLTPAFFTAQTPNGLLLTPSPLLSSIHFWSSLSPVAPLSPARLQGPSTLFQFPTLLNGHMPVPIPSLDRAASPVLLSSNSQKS
# Summary of the method: as §1
# [10] = molecular target: T7, FEV (Homo sapiens, UniProt Q99581 1-238); settings: protein: recombinant; tags: N-terminal GST; dsDNA, one strand shown
# T7 sequence: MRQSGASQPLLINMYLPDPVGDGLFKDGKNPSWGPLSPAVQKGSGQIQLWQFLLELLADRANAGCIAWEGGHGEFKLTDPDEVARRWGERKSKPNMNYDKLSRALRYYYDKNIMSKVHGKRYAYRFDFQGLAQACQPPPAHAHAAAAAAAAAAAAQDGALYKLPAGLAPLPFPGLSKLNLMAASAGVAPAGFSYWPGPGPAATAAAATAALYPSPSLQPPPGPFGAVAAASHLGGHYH
# Summary of the method: as §1
# [11] = molecular target: ETV5 (Homo sapiens, UniProt P41161 1-510); settings: protein: recombinant; tags: N-terminal GST; dsDNA, one strand shown
# Summary of the method: as §1
# [12] = molecular target: HSF1 (Homo sapiens, UniProt Q00613 1-529); settings: protein: recombinant; tags: N-terminal GST; chain copies: 3; dsDNA, one strand shown
# Summary of the method: as §1
# [13] = molecular target: T8, SPIC (Homo sapiens, UniProt Q8N5J4 1-248); settings: protein: recombinant; tags: N-terminal GST; dsDNA, one strand shown
# T8 sequence: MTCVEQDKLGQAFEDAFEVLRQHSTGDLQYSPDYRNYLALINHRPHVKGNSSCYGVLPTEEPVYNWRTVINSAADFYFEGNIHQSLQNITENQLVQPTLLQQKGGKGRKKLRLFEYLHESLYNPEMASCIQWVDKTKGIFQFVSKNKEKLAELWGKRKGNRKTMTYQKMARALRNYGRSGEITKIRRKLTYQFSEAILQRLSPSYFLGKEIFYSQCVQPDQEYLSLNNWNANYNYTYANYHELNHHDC
# Summary of the method: as §1
# [14] = molecular target: ELF4 (Homo sapiens, UniProt Q99607 1-663); settings: protein: recombinant; tags: N-terminal GST; dsDNA, one strand shown
# Summary of the method: as §1
# [15] = molecular target: T9, ELK4 (Homo sapiens, UniProt P28324-2 1-405); settings: protein: recombinant; tags: N-terminal GST; dsDNA, one strand shown
# T9 sequence: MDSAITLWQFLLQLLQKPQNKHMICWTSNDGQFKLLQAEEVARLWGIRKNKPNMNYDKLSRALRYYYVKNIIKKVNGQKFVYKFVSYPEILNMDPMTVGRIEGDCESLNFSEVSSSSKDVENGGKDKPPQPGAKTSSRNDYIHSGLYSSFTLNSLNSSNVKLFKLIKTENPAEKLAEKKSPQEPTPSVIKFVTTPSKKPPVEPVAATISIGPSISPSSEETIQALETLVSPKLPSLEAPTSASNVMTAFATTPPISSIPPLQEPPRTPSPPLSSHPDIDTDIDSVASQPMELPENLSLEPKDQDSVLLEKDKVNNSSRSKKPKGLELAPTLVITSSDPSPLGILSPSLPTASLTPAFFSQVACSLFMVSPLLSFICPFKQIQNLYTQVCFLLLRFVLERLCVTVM
# Summary of the method: as §1
# [16] = molecular target: T10, ETV2 (Homo sapiens, UniProt O00321 1-342); settings: protein: recombinant; tags: N-terminal GST; dsDNA, one strand shown
# T10 sequence: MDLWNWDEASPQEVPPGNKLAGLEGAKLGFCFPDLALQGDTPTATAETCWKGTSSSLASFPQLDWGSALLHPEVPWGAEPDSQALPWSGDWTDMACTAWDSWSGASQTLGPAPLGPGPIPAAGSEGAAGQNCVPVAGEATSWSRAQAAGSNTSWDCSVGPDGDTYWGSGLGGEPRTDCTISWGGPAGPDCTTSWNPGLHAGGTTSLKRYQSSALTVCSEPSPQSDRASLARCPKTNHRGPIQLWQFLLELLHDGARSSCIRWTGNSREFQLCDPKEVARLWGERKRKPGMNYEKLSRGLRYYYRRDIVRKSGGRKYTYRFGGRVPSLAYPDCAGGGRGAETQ
# Summary of the method: as §1
# [17] = molecular target: T11, ELF3 (Homo sapiens, UniProt P78545 1-371); settings: protein: recombinant; tags: N-terminal GST; dsDNA, one strand shown
# T11 sequence: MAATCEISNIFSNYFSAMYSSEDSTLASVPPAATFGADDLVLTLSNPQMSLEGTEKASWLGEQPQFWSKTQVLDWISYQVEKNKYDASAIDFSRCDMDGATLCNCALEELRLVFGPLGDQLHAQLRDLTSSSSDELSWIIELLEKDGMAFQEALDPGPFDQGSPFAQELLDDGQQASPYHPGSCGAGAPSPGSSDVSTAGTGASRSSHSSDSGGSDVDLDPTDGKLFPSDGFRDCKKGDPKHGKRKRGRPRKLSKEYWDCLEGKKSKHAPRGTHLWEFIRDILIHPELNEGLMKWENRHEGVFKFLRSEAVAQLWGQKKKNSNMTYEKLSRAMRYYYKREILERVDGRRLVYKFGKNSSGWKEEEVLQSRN
# Summary of the method: as §1
# [18] = molecular target: CRX (Homo sapiens, UniProt O43186 1-299); settings: protein: recombinant; tags: N-terminal GST; dsDNA, one strand shown
# Summary of the method: as §1
# [19] = molecular target: ETV1 (Homo sapiens, UniProt P50549 1-477); settings: protein: recombinant; tags: N-terminal GST; dsDNA, one strand shown
# Summary of the method: as §1
# Chain of SPIB (Q01892 whole entry): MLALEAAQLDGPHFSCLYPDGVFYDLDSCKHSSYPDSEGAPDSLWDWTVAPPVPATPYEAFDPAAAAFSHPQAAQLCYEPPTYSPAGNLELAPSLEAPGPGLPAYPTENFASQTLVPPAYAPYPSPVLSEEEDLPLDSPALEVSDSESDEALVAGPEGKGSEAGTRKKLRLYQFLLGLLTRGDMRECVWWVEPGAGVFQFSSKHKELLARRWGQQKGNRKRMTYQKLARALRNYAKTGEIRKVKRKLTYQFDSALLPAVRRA
# Chain of ETV1 (P50549 whole entry): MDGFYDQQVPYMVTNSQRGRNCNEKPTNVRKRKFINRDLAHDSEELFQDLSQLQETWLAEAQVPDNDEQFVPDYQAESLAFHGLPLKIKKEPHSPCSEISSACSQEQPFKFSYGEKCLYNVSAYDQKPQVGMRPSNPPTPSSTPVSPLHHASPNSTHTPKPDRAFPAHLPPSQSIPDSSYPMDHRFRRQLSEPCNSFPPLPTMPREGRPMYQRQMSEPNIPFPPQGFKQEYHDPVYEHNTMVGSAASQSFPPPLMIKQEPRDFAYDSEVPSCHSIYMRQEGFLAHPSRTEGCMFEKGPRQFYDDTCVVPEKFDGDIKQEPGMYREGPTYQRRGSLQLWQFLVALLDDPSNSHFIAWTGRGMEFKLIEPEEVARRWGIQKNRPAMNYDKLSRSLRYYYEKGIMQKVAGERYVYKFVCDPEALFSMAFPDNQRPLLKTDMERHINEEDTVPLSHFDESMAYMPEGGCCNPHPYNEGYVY
# Chain of ELF1 (P32519 whole entry): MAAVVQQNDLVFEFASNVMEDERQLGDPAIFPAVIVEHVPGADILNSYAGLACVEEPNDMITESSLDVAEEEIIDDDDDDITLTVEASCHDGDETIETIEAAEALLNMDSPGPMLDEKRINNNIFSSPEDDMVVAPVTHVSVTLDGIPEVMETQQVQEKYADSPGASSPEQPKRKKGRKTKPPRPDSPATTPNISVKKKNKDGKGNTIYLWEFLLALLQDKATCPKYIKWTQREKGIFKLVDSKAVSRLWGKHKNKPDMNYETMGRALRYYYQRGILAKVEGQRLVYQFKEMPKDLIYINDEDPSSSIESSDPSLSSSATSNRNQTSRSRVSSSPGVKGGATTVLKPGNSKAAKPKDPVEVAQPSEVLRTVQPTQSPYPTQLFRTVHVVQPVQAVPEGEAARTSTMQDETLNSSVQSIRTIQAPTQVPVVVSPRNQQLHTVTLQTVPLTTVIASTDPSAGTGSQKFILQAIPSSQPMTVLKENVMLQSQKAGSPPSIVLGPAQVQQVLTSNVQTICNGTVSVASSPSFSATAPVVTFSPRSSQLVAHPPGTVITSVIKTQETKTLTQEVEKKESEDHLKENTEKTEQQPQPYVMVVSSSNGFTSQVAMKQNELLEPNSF
# Chain of ETV5 (P41161 whole entry): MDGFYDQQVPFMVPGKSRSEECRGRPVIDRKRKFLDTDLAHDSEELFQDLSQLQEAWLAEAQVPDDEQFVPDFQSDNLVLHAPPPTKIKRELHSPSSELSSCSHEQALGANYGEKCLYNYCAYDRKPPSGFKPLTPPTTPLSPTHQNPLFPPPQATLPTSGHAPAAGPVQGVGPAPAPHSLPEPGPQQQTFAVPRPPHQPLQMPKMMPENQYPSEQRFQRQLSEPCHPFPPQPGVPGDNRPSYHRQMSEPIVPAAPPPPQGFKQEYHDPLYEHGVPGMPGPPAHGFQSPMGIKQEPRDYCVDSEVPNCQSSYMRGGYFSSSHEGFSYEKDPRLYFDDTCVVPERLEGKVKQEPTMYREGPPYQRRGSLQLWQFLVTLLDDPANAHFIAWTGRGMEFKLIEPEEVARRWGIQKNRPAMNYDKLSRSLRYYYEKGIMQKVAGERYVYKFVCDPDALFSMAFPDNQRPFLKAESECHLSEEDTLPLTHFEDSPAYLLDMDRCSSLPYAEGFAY
# Chain of ELF4 (Q99607 whole entry): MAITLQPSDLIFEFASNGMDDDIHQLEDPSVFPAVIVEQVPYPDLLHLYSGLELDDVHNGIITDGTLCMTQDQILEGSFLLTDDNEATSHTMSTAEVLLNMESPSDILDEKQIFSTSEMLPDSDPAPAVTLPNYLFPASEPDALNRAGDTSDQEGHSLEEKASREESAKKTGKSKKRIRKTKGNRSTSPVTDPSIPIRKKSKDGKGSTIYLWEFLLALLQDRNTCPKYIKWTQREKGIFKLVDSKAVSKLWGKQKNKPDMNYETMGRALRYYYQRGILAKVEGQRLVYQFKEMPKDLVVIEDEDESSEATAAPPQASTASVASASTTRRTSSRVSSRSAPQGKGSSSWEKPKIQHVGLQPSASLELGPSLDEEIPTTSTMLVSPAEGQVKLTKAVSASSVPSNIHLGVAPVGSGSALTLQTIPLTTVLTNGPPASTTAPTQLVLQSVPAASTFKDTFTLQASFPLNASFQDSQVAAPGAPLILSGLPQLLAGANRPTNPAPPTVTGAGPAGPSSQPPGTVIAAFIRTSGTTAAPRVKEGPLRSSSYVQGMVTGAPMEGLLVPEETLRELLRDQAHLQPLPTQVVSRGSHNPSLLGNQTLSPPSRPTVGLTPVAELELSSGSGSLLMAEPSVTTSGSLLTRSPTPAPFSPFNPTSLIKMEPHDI
# Chain of CRX (O43186 whole entry): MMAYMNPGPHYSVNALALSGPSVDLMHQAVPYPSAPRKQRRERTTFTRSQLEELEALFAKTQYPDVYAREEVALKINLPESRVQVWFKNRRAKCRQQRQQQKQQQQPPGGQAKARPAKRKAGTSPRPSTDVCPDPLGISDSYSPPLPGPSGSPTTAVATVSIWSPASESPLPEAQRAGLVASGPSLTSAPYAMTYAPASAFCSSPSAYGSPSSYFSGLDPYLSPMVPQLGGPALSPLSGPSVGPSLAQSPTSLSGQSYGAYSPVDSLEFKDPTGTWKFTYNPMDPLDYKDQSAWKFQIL
# Chain of HSF1 (Q00613 whole entry): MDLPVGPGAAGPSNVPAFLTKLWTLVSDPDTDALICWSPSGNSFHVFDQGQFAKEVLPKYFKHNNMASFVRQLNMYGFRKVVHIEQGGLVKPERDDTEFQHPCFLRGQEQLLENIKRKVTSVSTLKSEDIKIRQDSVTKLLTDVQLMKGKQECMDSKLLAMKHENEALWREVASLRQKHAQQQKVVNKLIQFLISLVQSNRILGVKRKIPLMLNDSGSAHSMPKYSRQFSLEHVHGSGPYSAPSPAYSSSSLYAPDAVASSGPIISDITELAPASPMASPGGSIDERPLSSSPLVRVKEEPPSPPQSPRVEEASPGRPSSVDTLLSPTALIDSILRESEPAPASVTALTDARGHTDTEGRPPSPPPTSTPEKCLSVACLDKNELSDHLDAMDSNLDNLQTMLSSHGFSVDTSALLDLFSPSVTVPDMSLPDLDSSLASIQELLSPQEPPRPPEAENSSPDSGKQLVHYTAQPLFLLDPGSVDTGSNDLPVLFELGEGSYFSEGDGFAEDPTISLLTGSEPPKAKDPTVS
sequence,measurement,setting,value
CTGATG,binding signal,[1],"1.75 fold enrichment (6-mer frequency, TF over GST control)"
same,binding signal,[2],"1.65 fold enrichment (6-mer frequency, TF over GST control)"
same,binding signal,[3],"1.7 fold enrichment (6-mer frequency, TF over GST control)"
same,binding signal,[4],"1.43 fold enrichment (6-mer frequency, TF over GST control)"
same,binding signal,[5],"1.6 fold enrichment (6-mer frequency, TF over GST control)"
same,binding signal,[6],"1.59 fold enrichment (6-mer frequency, TF over GST control)"
same,binding signal,[7],"1.63 fold enrichment (6-mer frequency, TF over GST control)"
same,binding signal,[8],"1.7 fold enrichment (6-mer frequency, TF over GST control)"
same,binding signal,[9],"1.5 fold enrichment (6-mer frequency, TF over GST control)"
same,binding signal,[10],"1.62 fold enrichment (6-mer frequency, TF over GST control)"
same,binding signal,[11],"1.65 fold enrichment (6-mer frequency, TF over GST control)"
same,binding signal,[12],"1.33 fold enrichment (6-mer frequency, TF over GST control)"
same,binding signal,[13],"1.79 fold enrichment (6-mer frequency, TF over GST control)"
same,binding signal,[14],"1.79 fold enrichment (6-mer frequency, TF over GST control)"
same,binding signal,[15],"1.83 fold enrichment (6-mer frequency, TF over GST control)"
same,binding signal,[16],"1.7 fold enrichment (6-mer frequency, TF over GST control)"
same,binding signal,[17],"1.65 fold enrichment (6-mer frequency, TF over GST control)"
same,binding signal,[18],"1.46 fold enrichment (6-mer frequency, TF over GST control)"
same,binding signal,[19],"1.61 fold enrichment (6-mer frequency, TF over GST control)"
